Measurements published in PubChem BioAssay AID1159580 (chemical genetic matrix, 2015).
The campaign covered roughly 5,500 compounds. About 2,000 (36%) were called active. About 18% were inconclusive and are not listed. This is one part of the list. Values without a mark were called inactive. Rule as the data show it: active = normalized growth mostly below about 0.91 (no sharp cut-off); inconclusive = no clear call, values can overlap the other calls; inactive = mostly above about 0.92.

Assay: chemical genetic growth profiling, strain panel (AID 1159580);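 also: tested at 20 µM; growth read once vehicle control cultures reached saturation at 30 °C; 1 = growth at the plate median or of vehicle wells; lower values mean less growth of the strain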
Conditions: growth OD

SMILES: CC(=O)c1cc2c(cc1O)OC(C)(C)C=C2
- normalized growth (S. cerevisiae deletion strains, locus YAL013W, strain DEP1, stronger effect = lower value): 0.991
- normalized growth (S. cerevisiae deletion strains, locus YBR021W, strain FUR4, stronger effect = lower value): 1.01
- normalized growth (S. cerevisiae deletion strains, locus YBR229C, strain ROT2, stronger effect = lower value): 0.983
- normalized growth (S. cerevisiae deletion strains, locus YCL029C, strain bik1, stronger effect = lower value): 0.993
- normalized growth (S. cerevisiae deletion strains, locus YDL035C, strain GPR1, stronger effect = lower value): 1
- normalized growth (S. cerevisiae deletion strains, locus YDL074C, strain BRE1, stronger effect = lower value): 0.974
- normalized growth (S. cerevisiae deletion strains, locus YDL101C, strain DUN1, stronger effect = lower value): 0.999
- normalized growth (S. cerevisiae deletion strains, locus YDL134C, strain PPH21, stronger effect = lower value): 1.01
- normalized growth (S. cerevisiae deletion strains, locus YDL185W, strain tfp1, stronger effect = lower value): 0.993
- normalized growth (S. cerevisiae deletion strains, locus YDL192W, strain arf1, stronger effect = lower value): 0.976
- normalized growth (S. cerevisiae deletion strains, locus YDR101C, strain arx1, stronger effect = lower value): 0.891 (active)
- normalized growth (S. cerevisiae deletion strains, locus YDR162C, strain NBP2, stronger effect = lower value): 1
- normalized growth (S. cerevisiae deletion strains, locus YDR318W, strain mcm21, stronger effect = lower value): 0.999
- normalized growth (S. cerevisiae deletion strains, locus YDR388W, stronger effect = lower value): 0.992
- normalized growth (S. cerevisiae deletion strains, locus YDR502C, strain sam2, stronger effect = lower value): 1
- normalized growth (S. cerevisiae deletion strains, locus YER110C, stronger effect = lower value): 0.979
- normalized growth (S. cerevisiae deletion strains, locus YER155C, strain BEM2, stronger effect = lower value): 0.975
- normalized growth (S. cerevisiae deletion strains, locus YER167W, strain BCK2, stronger effect = lower value): 0.96
- normalized growth (S. cerevisiae deletion strains, locus YGL078C, strain dbp3, stronger effect = lower value): 1.03
- normalized growth (S. cerevisiae deletion strains, locus YGL086W, strain mad1, stronger effect = lower value): 0.972
- normalized growth (S. cerevisiae deletion strains, locus YGL248W, strain PDE1, stronger effect = lower value): 0.997
- normalized growth (S. cerevisiae deletion strains, locus YGR078C, strain PAC10, stronger effect = lower value): 1.01
- normalized growth (S. cerevisiae deletion strains, locus YGR135W, strain pre9, stronger effect = lower value): 1.02
- normalized growth (S. cerevisiae deletion strains, locus YGR252W, strain gcn5, stronger effect = lower value): 1.07
- normalized growth (S. cerevisiae deletion strains, locus YHR079C, strain IRE1 (second series), stronger effect = lower value): 0.988
- normalized growth (S. cerevisiae deletion strains, locus YHR094C, strain hxt1, stronger effect = lower value): 0.983
- normalized growth (S. cerevisiae deletion strains, locus YHR129C, strain ARP1, stronger effect = lower value): 0.991
- normalized growth (S. cerevisiae deletion strains, locus YHR200W, strain rpn10, stronger effect = lower value): 0.97
- normalized growth (S. cerevisiae deletion strains, locus YIL066C, strain RNR3, stronger effect = lower value): 0.979
- normalized growth (S. cerevisiae deletion strains, locus YIL073C, strain SPO22, stronger effect = lower value): 1.03
- normalized growth (S. cerevisiae deletion strains, locus YIL125W, strain kgd1, stronger effect = lower value): 0.974
- normalized growth (S. cerevisiae deletion strains, locus YIR030C, strain dcg1, stronger effect = lower value): 0.982
- normalized growth (S. cerevisiae deletion strains, locus YJL095W, strain BCK1, stronger effect = lower value): 1.02
- normalized growth (S. cerevisiae deletion strains, locus YJL134W, strain LCB3, stronger effect = lower value): 0.98
- normalized growth (S. cerevisiae deletion strains, locus YJL168C, strain set2, stronger effect = lower value): 0.991
- normalized growth (S. cerevisiae deletion strains, locus YJL187C, strain SWE1 (second series), stronger effect = lower value): 1.03
- normalized growth (S. cerevisiae deletion strains, locus YJR043C, strain POL32, stronger effect = lower value): 0.935
- normalized growth (S. cerevisiae deletion strains, locus YKL009W, strain mrt4, stronger effect = lower value): 1.01
- normalized growth (S. cerevisiae deletion strains, locus YKL068W, stronger effect = lower value): 0.973
- normalized growth (S. cerevisiae deletion strains, locus YKL085W, strain MDH1 (second series), stronger effect = lower value): 0.976
- normalized growth (S. cerevisiae deletion strains, locus YKL085W, strain MDH1, stronger effect = lower value): 0.976
- normalized growth (S. cerevisiae deletion strains, locus YKL190W, strain CNB1, stronger effect = lower value): 0.991
- normalized growth (S. cerevisiae deletion strains, locus YKR001C, strain vps1, stronger effect = lower value): 0.968
- normalized growth (S. cerevisiae deletion strains, locus YLR039C, strain RIC1, stronger effect = lower value): 0.952
- normalized growth (S. cerevisiae deletion strains, locus YLR058C, strain SHM2, stronger effect = lower value): 0.999
- normalized growth (S. cerevisiae deletion strains, locus YLR102C, strain apc9, stronger effect = lower value): 0.981
- normalized growth (S. cerevisiae deletion strains, locus YLR268W, strain sec22, stronger effect = lower value): 0.99
- normalized growth (S. cerevisiae deletion strains, locus YLR330W, strain CHS5, stronger effect = lower value): 0.983
- normalized growth (S. cerevisiae deletion strains, locus YLR371W, strain rom2, stronger effect = lower value): 0.808 (active)
- normalized growth (S. cerevisiae deletion strains, locus YLR418C, strain cdc73, stronger effect = lower value): 0.964
- normalized growth (S. cerevisiae deletion strains, locus YML016C, strain PPZ1, stronger effect = lower value): 0.938
- normalized growth (S. cerevisiae deletion strains, locus YML032C, strain rad52, stronger effect = lower value): 0.993
- normalized growth (S. cerevisiae deletion strains, locus YML124C, strain tub3, stronger effect = lower value): 0.965
- normalized growth (S. cerevisiae deletion strains, locus YMR078C, strain ctf18, stronger effect = lower value): 0.956
- normalized growth (S. cerevisiae deletion strains, locus YMR223W, strain ubp8, stronger effect = lower value): 1.01
- normalized growth (S. cerevisiae deletion strains, locus YMR307W, strain GAS1, stronger effect = lower value): 1.15
- normalized growth (S. cerevisiae deletion strains, locus YNL067W, strain RPL9B, stronger effect = lower value): 1.01
- normalized growth (S. cerevisiae deletion strains, locus YNL233W, strain BNI4, stronger effect = lower value): 0.991
- normalized growth (S. cerevisiae deletion strains, locus YNL250W, strain rad50, stronger effect = lower value): 0.997
- normalized growth (S. cerevisiae deletion strains, locus YNL271C, strain bni1, stronger effect = lower value): 0.977
- normalized growth (S. cerevisiae deletion strains, locus YNL298W, strain CLA4, stronger effect = lower value): 1.01
- normalized growth (S. cerevisiae deletion strains, locus YNL307C, strain MCK1, stronger effect = lower value): 0.975
- normalized growth (S. cerevisiae deletion strains, locus YNR052C, strain pop2, stronger effect = lower value): 1.06
- normalized growth (S. cerevisiae deletion strains, locus YOL012C, strain htz1): 0.862
- normalized growth (S. cerevisiae deletion strains, locus YOL147C, strain pex11, stronger effect = lower value): 0.96
- normalized growth (S. cerevisiae deletion strains, locus YOR061W, strain CKA2, stronger effect = lower value): 0.982
- normalized growth (S. cerevisiae deletion strains, locus YOR069W, strain VPS5, stronger effect = lower value): 0.989
- normalized growth (S. cerevisiae deletion strains, locus YOR136W, strain idh2, stronger effect = lower value): 1.01
- normalized growth (S. cerevisiae deletion strains, locus YOR144C, strain elg1, stronger effect = lower value): 0.984
- normalized growth (S. cerevisiae deletion strains, locus YOR184W, strain ser1, stronger effect = lower value): 0.901
- normalized growth (S. cerevisiae deletion strains, locus YOR316C, strain cot1, stronger effect = lower value): 0.985
- normalized growth (S. cerevisiae deletion strains, locus YPR119W, strain clb2, stronger effect = lower value): 0.982
- normalized growth (S. cerevisiae deletion strains, locus YPR141C, strain kar3, stronger effect = lower value): 0.962
- normalized growth (S. cerevisiae deletion strains, locus YPR163C, strain tif3, stronger effect = lower value): 0.993
- normalized growth (S. cerevisiae deletion strains, locus YPR167C, strain met16, stronger effect = lower value): 0.993
- normalized growth (S. cerevisiae deletion strains, strain wtn01, stronger effect = lower value): 0.947
- normalized growth (S. cerevisiae strains, strain wild type, stronger effect = lower value): 0.983
